Shown are actives, neighbours in structure and some others; about 1.2% of the full set was active somewhere.
PKA-R1A act – activates the PKA-R1A holoenzyme complex; P00514+P68181; PKA-R1A dissociation, Cy5-IP20 fluorescence polarization; scaled: DMSO 0%, 113 µM cGMP 100%; activation, % at 11.4 µM; 340,000 compounds, 0.083% hits; AID 504707;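 active means percent activation above the mean of all tested compounds plus 3 SD, cut at about 19% in these data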;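 further: higher means more PKAc released from R1A so a rise in polarization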
PG9 binder – binds the HIV-1 gp120 antibody PG9; TR-FRET gp120-PG9 antibody binding; inhibition, % at 6.7 µM; 360,000 compounds, 0.43% hits; AID 624416; in the data active means inhibition above about 8.5%
PKA-R2B act – activators of human PKA-R2B complex; PKA-R2B holoenzyme dissociation, Cy5-IP20 fluorescence polarization; R2B truncated from residue 108, S112A mutant; 0% DMSO only, 100% 113 µM cGMP; activation, % at 11.4 µM; 340,000 compounds, 0.079% hits;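 active means activation above a cutoff set at the mean over all compounds plus 3 SD, cut at about 18% in these data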;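 further: higher means more holoenzyme dissociation and a rise in polarization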
Rev-erbA mod – Rev-erb alpha (human) modulation; AID 1259318; Rev-erbα–FITC-DNA binding, fluorescence polarization, 90 min; activity, % at 10 µM; P20393; 370,000 compounds, 0.79% hits;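 active means activity above about 14%, limit read from the data; passing the limit was not always enough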
Target sequence (P20393 whole entry, looked up): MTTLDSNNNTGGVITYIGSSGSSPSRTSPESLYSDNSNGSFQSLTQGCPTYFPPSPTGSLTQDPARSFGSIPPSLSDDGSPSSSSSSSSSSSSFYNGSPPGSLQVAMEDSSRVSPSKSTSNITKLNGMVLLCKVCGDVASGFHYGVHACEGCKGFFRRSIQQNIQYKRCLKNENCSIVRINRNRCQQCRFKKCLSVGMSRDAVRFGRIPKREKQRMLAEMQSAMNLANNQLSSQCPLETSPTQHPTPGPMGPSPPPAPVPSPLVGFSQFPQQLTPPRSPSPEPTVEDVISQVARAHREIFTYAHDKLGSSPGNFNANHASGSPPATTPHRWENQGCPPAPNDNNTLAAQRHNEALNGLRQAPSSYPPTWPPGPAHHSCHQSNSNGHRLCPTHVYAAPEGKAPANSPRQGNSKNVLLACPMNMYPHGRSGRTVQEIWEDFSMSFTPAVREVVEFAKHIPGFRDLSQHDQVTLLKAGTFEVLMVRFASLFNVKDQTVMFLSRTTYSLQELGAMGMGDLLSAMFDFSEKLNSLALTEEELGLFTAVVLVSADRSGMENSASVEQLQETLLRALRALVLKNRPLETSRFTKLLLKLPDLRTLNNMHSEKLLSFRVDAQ
NR1D1 mod conf – confirmation of modulators of human Rev-erb alpha DNA binding | Rev-erb alpha FITC-DNA binding, fluorescence polarization, 90 min | 3,000 compounds, 61% hits | activation, % at 25 µM | shares compounds with Rev-erbA mod | AID 1259319;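 active means activation at or above a set limit, or at least 3 SD above the negative control mean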
RORg counter – affects RORgamma DNA binding in a Rev-erb alpha counter-screen; 910 compounds, 8% hits; shares compounds with Rev-erbA mod; purified RORgamma protein-FITC-DNA binding, fluorescence polarization; IC50, µM;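 active means Compounds whose fitted half-maximal concentration for disrupting protein-DNA binding is below 10 micromolar; the record names Rev-erb in its text, so the target is in doubt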
Large screens that a line does not name were inactive (follow-up assays come after a bar, where shown); ! = a repeat was not active.

CCN(CC)C(=O)CC[C@H]1CC[C@]2(CCCN(Cc3ccc(N(C)C)cc3)C2)O1	none (no result: PKA-R1A act, PG9 binder, PKA-R2B act)
CCC(C(=O)N1CCOCC1)n1c2ccccc2c2nc(=O)cc(C)n21 (stereo not given)	none
CCOC(=O)c1sc(=NC(=O)c2ccc(S(=O)(=O)N(C)c3ccccc3)cc2)n(C)c1C	Rev-erbA mod 37 | NR1D1 mod conf 29
COC(=O)c1c(NC(=S)NNS(=O)(=O)c2ccc(OC)cc2OC)sc2c1CCCCCC2	Rev-erbA mod 32 | NR1D1 mod conf inactive
N#C/C(=C(/O)c1cccc(F)c1)c1nc2ccccc2s1	none
CC(=O)Nc1ccc(-c2ccnc(-c3ccc(NC(C)=O)cc3)n2)cc1	Rev-erbA mod 20 | NR1D1 mod conf inactive
Cc1[nH]c2ccccc2c1C(=O)CSc1ccccc1	none
CCOC(=O)c1c(-c2cccs2)csc1NC(=O)c1ccncc1	Rev-erbA mod 29 | NR1D1 mod conf 28
O=C(CCc1ccccc1)N[C@H]1[C@@H](OC(=O)c2ccco2)CCC[C@@]12C(=O)N(Cc1ccccc1)c1ccccc12	none (no result: PKA-R1A act, PG9 binder, PKA-R2B act)
Cc1nc2c(c(=O)c3ccccc3n2C)c(=O)n1C1CCCC1	none (no result: PKA-R1A act, PKA-R2B act)
CC(C)NC(=O)/C(C#N)=C\c1ccc(N(C)C)o1	Rev-erbA mod 15 | NR1D1 mod conf inactive
O=C(O)c1cnn(-c2nc(-c3ccc(F)cc3)cs2)c1C(F)(F)F	none
Cc1ccc(S(=O)(=O)N2CCCC(C(=O)Nc3c(C)n(C)n(-c4ccccc4)c3=O)C2)cc1C (stereo not given)	none (no result: PKA-R1A act, PG9 binder, PKA-R2B act)
Cc1ccc(S(=O)(=O)NCCCc2ccc3c(c2)[C@]2(CCC[C@@H](OCc4ccccc4)[C@@H]2NC(=O)CCc2ccccc2)C(=O)N3Cc2ccccc2)cc1	none (no result: PKA-R1A act, PG9 binder, PKA-R2B act)
CCOC(=O)c1c(NC(=S)Nc2ccc(C)cc2)sc2c1CCC2	Rev-erbA mod 76 | NR1D1 mod conf 84 | RORg counter inactive
CC(OC(=O)c1cc2sccc2n1C)C(=O)NCc1cccs1 (stereo not given)	none
COc1ccccc1C(=O)Nc1nnc(S(=O)(=O)N2CCN(c3ccc(F)cc3)CC2)s1	Rev-erbA mod 18 | NR1D1 mod conf inactive
C/C(=N\N(Cc1ccccc1)c1ccccc1)c1ccncc1	Rev-erbA mod 43 | NR1D1 mod conf 40 | RORg counter inactive
Cc1ccc(-c2cc(-c3nnc(SCc4cccc5ccccc45)n3N)[nH]n2)cc1	none (no result: PKA-R1A act, PG9 binder, PKA-R2B act)
CC(C)N1CCc2c(-c3nc4ccccc4s3)csc2C1	none (no result: PKA-R1A act, PG9 binder, PKA-R2B act)
CCOC(=O)Cn1c(=NC(=O)c2cccs2)sc2cc(C(=O)OC)ccc21	Rev-erbA mod 85 | NR1D1 mod conf 75 | RORg counter inactive
COc1ccc(/C=C/C(=O)NC(=S)N2CCN(c3ccccc3OC)CC2)cc1	Rev-erbA mod 48 | NR1D1 mod conf 39 | RORg counter inactive
CCOc1ccc2nc(SCC(=O)N3c4ccccc4Sc4ccccc43)c(C#N)cc2c1	Rev-erbA mod 142 | NR1D1 mod conf 61 | RORg counter inactive
COc1ccc(-c2oc3ccccc3c(=O)c2OC(=O)c2ccc(C)cc2)cc1	Rev-erbA mod 22 | NR1D1 mod conf 36 | RORg counter inactive
N#Cc1c(-c2cccc(F)c2)cc(-c2ccccc2)nc1Br	PG9 binder 9.1, Rev-erbA mod 58 | NR1D1 mod conf 25
Clc1ccc([C@H]2OC[C@@]3(CNCc4ccc5c(c4)OCO5)CS[C@H](c4ccc(Cl)cc4)N23)cc1	none (no result: PKA-R1A act, PG9 binder, PKA-R2B act)
COC(=O)c1ccc(C(=O)OC)c(NC2=NS(=O)(=O)c3ccccc32)c1	Rev-erbA mod 21 | NR1D1 mod conf inactive
Cc1nn(-c2ccccc2)c2sc(C(=O)NC3CCCc4ccccc43)cc12 (stereo not given)	none (no result: PKA-R1A act, PG9 binder, PKA-R2B act)
COc1ccc(-n2nc(C(=O)NCC(=O)Nc3cc(Cl)c(OC)cc3OC)c3ccccc3c2=O)cc1	Rev-erbA mod 53 | NR1D1 mod conf 50 | RORg counter inactive
CN(CCO)C1CN(Cc2cn(Cc3ccccc3F)nn2)S(=O)(=O)C1 (stereo not given)	none (no result: PKA-R1A act, PG9 binder, PKA-R2B act)
CC(=O)CC[C@@H]1CC[C@]2(CCCN(C(=O)C3CCCCC3)C2)O1	none (no result: PKA-R1A act, PG9 binder, PKA-R2B act)
Cn1ncc(Cl)c(Oc2ccccc2)c1=O	none (no result: PG9 binder)
Cc1cc(NC(=O)CSc2nc3ccccc3cc2C#N)no1	Rev-erbA mod 27 | NR1D1 mod conf 18
CC(=O)Nc1ccc(S(=O)(=O)Nc2nc3ccccc3nc2-n2ccc(=NC(=O)c3ccccc3)cc2)cc1	none (no result: PKA-R1A act, PKA-R2B act)
COc1ccc(Br)cc1C(=O)Nc1ccc(C(=O)NCC(C)C)cc1	none
O=C1C2C3C=CC(C3)C2C(=O)N1c1cccc(-c2nc3ccccc3o2)c1 (stereo not given)	Rev-erbA mod 29 | NR1D1 mod conf inactive
